Measured values published in paper PMC7862700, “An all-to-all approach to the identification of sequence-specific readers for epigenetic DNA modifications on cytosine”.

Assays:
Experiment in all cases: DAPPL (digital affinity profiling via proximity ligation, sequencing); 10 mM Tris-HCl pH 7.5, 50 mM NaCl, 1 mM DTT, 4% glycerol, room temperature, 30 min; GST-TFs on glutathione beads, 16-mer random dsDNA library, 0.1% formaldehyde crosslink after washing; high values mean tight binding
Conditions in all cases: protein: recombinant; tags: N-terminal GST; dsDNA, one strand shown
[1] = biological target: T1, FLI1 (Homo sapiens, UniProt Q01543 1-452)
T1 sequence: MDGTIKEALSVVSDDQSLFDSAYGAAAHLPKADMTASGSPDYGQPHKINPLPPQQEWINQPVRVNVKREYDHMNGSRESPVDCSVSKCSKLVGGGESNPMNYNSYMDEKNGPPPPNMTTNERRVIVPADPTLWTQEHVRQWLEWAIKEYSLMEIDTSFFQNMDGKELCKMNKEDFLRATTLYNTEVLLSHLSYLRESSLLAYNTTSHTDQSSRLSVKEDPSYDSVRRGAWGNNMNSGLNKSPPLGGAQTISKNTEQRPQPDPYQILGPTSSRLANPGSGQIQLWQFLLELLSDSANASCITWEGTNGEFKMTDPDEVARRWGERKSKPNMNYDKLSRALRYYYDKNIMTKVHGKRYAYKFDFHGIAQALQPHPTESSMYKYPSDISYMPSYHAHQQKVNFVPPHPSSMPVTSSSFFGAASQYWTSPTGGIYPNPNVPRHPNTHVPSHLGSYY
Procedure, shortened: (§1)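 Pools were built from human transcription factors expressed in yeast as GST fusions, captured on glutathione beads and DNA-barcoded, along with a tag-only sample. Incubation with 200 nmole of a 16-mer random double-stranded DNA library lasted 30 min at room temperature in Tris/NaCl/DTT/glycerol buffer, and was followed by washing, 0.1% formaldehyde crosslinking, proximity ligation, PCR amplification and Illumina NextSeq500 sequencing. Binding signal is the quotient of each hexamer's read frequency for a factor and its frequency for the tag-only sample.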

[2] = biological target: T2, ELK1 (Homo sapiens, UniProt P19419 1-428)
T2 sequence: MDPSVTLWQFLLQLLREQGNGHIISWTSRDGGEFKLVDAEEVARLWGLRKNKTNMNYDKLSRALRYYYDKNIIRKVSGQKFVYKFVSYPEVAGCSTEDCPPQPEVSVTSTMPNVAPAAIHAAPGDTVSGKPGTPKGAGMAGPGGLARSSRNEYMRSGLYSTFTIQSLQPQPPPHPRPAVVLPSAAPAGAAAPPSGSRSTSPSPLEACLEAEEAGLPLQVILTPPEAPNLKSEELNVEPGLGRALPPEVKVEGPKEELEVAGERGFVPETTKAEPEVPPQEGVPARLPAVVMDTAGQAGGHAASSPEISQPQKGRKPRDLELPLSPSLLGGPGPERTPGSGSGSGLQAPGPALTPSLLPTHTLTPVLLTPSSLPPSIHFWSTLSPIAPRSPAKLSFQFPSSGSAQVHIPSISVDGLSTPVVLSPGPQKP
Procedure, shortened: as §1

[3] = biological target: T3, GABPA (Homo sapiens, UniProt Q06546 1-454)
T3 sequence: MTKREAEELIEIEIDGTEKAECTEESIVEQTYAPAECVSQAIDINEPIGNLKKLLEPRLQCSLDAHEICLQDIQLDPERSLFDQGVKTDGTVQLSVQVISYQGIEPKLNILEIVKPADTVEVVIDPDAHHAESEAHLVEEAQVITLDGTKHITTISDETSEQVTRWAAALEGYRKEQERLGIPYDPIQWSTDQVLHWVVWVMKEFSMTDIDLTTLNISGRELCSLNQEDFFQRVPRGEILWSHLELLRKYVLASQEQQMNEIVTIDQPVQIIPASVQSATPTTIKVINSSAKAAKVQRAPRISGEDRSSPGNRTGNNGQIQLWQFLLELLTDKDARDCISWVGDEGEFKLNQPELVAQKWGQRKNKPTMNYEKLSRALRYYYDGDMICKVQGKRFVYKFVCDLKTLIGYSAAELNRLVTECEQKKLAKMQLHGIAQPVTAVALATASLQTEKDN
Procedure, shortened: as §1

[4] = biological target: T4, ERG (Homo sapiens, UniProt P11308 1-479)
T4 sequence: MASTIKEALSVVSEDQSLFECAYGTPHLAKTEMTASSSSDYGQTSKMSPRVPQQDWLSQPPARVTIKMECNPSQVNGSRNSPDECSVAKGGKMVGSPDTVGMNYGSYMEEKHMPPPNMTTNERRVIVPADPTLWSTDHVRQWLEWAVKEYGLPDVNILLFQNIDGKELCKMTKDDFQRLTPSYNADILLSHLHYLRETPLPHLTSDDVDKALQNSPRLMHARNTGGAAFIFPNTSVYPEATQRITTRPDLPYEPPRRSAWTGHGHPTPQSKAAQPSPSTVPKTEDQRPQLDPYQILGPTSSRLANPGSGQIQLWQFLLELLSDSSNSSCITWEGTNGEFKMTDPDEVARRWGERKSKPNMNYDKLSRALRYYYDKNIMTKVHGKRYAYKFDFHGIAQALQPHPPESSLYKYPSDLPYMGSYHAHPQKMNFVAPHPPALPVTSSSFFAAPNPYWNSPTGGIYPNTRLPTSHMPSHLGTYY
Procedure, shortened: as §1

[5] = biological target: ELF1 (Homo sapiens, UniProt P32519 1-619)
Procedure, shortened: as §1

[6] = biological target: T5, EHF (Homo sapiens, UniProt Q9NZC4 1-300)
T5 sequence: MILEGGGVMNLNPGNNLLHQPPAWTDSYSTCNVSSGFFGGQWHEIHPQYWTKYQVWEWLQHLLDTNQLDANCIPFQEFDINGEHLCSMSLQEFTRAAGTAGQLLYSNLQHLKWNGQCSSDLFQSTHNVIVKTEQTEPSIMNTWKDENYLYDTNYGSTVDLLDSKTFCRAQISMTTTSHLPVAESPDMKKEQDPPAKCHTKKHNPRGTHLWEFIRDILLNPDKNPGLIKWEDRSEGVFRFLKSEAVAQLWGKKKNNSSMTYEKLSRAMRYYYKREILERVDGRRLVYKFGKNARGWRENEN
Procedure, shortened: as §1

[7] = biological target: SPI1 (Homo sapiens, UniProt P17947 1-270)
Procedure, shortened: as §1

[8] = biological target: SPIB (Homo sapiens, UniProt Q01892 1-262)
Procedure, shortened: as §1

[9] = biological target: T6, ELK3 (Homo sapiens, UniProt P41970 1-407)
T6 sequence: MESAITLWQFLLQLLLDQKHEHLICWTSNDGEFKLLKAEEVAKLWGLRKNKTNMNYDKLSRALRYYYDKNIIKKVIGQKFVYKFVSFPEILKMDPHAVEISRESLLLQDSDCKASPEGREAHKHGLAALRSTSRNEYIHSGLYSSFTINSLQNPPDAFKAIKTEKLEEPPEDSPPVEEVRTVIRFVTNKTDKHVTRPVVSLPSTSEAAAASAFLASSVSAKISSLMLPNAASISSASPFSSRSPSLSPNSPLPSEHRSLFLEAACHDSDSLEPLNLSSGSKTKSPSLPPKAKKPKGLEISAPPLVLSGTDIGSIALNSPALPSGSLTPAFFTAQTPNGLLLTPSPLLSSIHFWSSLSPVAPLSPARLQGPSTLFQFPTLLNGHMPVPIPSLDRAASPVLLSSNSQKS
Procedure, shortened: as §1

[10] = biological target: T7, FEV (Homo sapiens, UniProt Q99581 1-238)
T7 sequence: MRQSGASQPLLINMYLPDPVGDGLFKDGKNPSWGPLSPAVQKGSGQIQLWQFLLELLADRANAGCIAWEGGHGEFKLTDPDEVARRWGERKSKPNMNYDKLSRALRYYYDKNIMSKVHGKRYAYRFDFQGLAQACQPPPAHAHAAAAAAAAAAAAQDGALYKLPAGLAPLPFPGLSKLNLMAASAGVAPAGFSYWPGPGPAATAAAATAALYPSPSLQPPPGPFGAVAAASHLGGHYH
Procedure, shortened: as §1

[11] = biological target: ETV5 (Homo sapiens, UniProt P41161 1-510)
Procedure, shortened: as §1

[12] = biological target: T8, SPIC (Homo sapiens, UniProt Q8N5J4 1-248)
T8 sequence: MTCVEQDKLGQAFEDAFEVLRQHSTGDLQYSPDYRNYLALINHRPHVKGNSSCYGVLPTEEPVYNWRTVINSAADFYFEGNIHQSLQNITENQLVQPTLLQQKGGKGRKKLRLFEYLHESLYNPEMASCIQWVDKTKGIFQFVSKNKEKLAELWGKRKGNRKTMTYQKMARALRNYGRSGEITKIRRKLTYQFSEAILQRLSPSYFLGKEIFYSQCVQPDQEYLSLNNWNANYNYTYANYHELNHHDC
Procedure, shortened: as §1

[13] = biological target: ELF4 (Homo sapiens, UniProt Q99607 1-663)
Procedure, shortened: as §1

[14] = biological target: T9, ELK4 (Homo sapiens, UniProt P28324-2 1-405)
T9 sequence: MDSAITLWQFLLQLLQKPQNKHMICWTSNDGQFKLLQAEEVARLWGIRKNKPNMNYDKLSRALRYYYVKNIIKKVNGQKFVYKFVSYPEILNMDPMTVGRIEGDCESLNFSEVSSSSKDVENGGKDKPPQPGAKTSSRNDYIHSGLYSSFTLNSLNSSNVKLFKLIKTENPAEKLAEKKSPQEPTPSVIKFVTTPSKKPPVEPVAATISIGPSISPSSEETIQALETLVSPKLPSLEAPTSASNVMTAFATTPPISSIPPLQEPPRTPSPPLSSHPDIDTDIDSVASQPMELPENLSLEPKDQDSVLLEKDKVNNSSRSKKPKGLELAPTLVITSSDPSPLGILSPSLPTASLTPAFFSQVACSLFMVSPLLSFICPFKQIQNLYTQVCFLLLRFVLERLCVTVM
Procedure, shortened: as §1

[15] = biological target: T10, ETV2 (Homo sapiens, UniProt O00321 1-342)
T10 sequence: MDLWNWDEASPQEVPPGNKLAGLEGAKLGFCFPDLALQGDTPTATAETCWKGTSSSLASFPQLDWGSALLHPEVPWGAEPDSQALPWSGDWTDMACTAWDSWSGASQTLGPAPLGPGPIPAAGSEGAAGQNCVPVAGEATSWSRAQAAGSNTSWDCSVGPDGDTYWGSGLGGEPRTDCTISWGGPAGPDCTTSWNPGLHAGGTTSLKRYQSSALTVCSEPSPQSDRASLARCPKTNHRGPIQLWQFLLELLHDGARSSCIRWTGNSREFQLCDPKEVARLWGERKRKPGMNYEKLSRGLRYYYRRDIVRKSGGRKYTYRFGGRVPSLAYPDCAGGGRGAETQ
Procedure, shortened: as §1

[16] = biological target: T11, ELF3 (Homo sapiens, UniProt P78545 1-371)
T11 sequence: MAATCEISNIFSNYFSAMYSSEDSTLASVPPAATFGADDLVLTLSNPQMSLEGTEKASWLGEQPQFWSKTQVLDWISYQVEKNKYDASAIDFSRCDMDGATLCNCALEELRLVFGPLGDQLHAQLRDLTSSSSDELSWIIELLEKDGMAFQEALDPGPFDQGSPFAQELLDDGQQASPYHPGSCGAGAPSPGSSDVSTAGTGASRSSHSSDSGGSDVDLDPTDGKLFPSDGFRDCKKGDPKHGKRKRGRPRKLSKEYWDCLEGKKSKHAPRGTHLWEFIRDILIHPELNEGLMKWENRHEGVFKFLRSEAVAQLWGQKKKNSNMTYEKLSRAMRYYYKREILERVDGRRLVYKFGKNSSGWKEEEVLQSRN
Procedure, shortened: as §1

[17] = biological target: ETV1 (Homo sapiens, UniProt P50549 1-477)
Procedure, shortened: as §1

Chain of ELF4 (Q99607 whole entry): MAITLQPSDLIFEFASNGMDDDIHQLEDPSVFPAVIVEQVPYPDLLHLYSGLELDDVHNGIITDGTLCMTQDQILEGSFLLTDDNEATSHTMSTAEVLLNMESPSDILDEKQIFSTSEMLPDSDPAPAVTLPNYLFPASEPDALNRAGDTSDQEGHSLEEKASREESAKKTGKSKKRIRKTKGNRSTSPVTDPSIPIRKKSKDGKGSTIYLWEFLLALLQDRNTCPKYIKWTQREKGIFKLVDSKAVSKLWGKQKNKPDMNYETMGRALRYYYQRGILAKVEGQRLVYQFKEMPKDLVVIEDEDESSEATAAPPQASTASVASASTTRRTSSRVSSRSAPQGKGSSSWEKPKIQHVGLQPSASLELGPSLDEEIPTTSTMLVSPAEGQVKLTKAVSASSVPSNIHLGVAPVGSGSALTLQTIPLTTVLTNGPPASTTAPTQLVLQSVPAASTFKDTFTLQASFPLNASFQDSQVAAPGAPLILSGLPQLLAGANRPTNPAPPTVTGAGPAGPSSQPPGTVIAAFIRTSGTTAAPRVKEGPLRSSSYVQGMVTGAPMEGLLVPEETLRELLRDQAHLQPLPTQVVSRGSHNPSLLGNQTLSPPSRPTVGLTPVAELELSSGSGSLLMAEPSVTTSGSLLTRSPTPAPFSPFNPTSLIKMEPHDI
Chain of ELF1 (P32519 whole entry): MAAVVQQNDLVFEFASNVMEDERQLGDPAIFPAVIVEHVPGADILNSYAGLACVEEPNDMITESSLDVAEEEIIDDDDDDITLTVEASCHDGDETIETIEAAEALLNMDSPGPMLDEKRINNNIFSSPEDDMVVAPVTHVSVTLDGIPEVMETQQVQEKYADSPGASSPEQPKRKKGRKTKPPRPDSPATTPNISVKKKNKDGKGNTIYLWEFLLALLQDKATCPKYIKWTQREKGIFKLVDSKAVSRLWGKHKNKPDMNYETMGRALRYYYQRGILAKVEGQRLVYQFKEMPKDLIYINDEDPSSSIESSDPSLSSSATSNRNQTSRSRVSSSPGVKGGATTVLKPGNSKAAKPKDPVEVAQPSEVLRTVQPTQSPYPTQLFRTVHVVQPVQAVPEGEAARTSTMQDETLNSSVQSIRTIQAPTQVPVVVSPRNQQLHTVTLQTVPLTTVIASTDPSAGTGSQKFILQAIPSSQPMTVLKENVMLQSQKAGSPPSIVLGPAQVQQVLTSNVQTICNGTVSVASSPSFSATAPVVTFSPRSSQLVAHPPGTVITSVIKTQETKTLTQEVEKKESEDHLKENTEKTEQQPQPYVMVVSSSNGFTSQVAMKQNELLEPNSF
Chain of ETV5 (P41161 whole entry): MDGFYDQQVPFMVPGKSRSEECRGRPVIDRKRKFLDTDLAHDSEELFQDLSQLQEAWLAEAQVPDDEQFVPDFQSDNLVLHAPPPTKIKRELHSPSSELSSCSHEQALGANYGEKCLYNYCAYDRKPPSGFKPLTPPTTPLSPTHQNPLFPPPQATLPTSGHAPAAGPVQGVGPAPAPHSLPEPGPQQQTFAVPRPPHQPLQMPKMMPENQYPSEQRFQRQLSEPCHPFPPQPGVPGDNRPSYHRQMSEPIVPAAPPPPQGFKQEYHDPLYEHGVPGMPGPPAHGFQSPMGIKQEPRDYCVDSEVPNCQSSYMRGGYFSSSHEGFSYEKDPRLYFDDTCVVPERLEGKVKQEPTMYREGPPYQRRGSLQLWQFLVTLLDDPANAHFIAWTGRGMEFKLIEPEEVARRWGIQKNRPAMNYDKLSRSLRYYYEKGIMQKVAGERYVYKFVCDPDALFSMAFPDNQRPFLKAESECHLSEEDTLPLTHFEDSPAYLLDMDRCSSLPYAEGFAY
Chain of ETV1 (P50549 whole entry): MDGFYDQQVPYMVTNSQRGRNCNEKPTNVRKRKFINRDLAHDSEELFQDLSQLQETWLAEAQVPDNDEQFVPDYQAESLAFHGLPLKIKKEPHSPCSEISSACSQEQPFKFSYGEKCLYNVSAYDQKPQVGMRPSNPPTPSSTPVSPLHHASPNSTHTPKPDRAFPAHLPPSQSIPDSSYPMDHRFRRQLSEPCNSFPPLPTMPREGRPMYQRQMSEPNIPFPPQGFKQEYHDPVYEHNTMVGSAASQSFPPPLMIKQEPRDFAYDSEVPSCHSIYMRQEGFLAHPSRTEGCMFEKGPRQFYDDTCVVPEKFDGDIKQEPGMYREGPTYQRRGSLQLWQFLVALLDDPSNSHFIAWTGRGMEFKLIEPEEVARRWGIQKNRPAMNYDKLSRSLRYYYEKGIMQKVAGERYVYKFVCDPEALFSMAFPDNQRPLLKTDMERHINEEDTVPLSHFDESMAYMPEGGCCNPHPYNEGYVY
Chain of SPIB (Q01892 whole entry): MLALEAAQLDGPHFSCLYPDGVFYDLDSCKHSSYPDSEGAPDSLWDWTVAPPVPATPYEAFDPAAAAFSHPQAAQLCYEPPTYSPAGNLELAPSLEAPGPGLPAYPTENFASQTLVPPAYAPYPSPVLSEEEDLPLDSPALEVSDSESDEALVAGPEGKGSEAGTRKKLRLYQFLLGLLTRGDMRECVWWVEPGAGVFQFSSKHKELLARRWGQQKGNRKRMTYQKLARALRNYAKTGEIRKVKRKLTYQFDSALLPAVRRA

Sequence	binding signal [1]	binding signal [2]	binding signal [3]	binding signal [4]	binding signal [5]	binding signal [6]	binding signal [7]	binding signal [8]	binding signal [9]	binding signal [10]	binding signal [11]	binding signal [12]	binding signal [13]	binding signal [14]	binding signal [15]	binding signal [16]	binding signal [17]
GCGTTT	1.1 fold enrichment (6-mer frequency, TF over GST control)	1.04 fold enrichment (6-mer frequency, TF over GST control)	1.11 fold enrichment (6-mer frequency, TF over GST control)	1.14 fold enrichment (6-mer frequency, TF over GST control)	1.08 fold enrichment (6-mer frequency, TF over GST control)	1.14 fold enrichment (6-mer frequency, TF over GST control)	1.05 fold enrichment (6-mer frequency, TF over GST control)	1.13 fold enrichment (6-mer frequency, TF over GST control)	1.2 fold enrichment (6-mer frequency, TF over GST control)	1.18 fold enrichment (6-mer frequency, TF over GST control)	1.09 fold enrichment (6-mer frequency, TF over GST control)	1.15 fold enrichment (6-mer frequency, TF over GST control)	1.13 fold enrichment (6-mer frequency, TF over GST control)	1.16 fold enrichment (6-mer frequency, TF over GST control)	1.11 fold enrichment (6-mer frequency, TF over GST control)	1.15 fold enrichment (6-mer frequency, TF over GST control)	
TGTCTG	1 fold enrichment (6-mer frequency, TF over GST control)	1.1 fold enrichment (6-mer frequency, TF over GST control)	1.11 fold enrichment (6-mer frequency, TF over GST control)	1.05 fold enrichment (6-mer frequency, TF over GST control)	1.06 fold enrichment (6-mer frequency, TF over GST control)		1.17 fold enrichment (6-mer frequency, TF over GST control)	1.16 fold enrichment (6-mer frequency, TF over GST control)		1.15 fold enrichment (6-mer frequency, TF over GST control)	1.09 fold enrichment (6-mer frequency, TF over GST control)	1.33 fold enrichment (6-mer frequency, TF over GST control)	1.04 fold enrichment (6-mer frequency, TF over GST control)	1.02 fold enrichment (6-mer frequency, TF over GST control)	1.21 fold enrichment (6-mer frequency, TF over GST control)	1.21 fold enrichment (6-mer frequency, TF over GST control)	1.04 fold enrichment (6-mer frequency, TF over GST control)
GATAGC	1.11 fold enrichment (6-mer frequency, TF over GST control)	1.1 fold enrichment (6-mer frequency, TF over GST control)	1.13 fold enrichment (6-mer frequency, TF over GST control)	1.02 fold enrichment (6-mer frequency, TF over GST control)	1.02 fold enrichment (6-mer frequency, TF over GST control)	1.1 fold enrichment (6-mer frequency, TF over GST control)	1.05 fold enrichment (6-mer frequency, TF over GST control)		1.1 fold enrichment (6-mer frequency, TF over GST control)	1.07 fold enrichment (6-mer frequency, TF over GST control)	1.04 fold enrichment (6-mer frequency, TF over GST control)	1.07 fold enrichment (6-mer frequency, TF over GST control)	1.06 fold enrichment (6-mer frequency, TF over GST control)	1.03 fold enrichment (6-mer frequency, TF over GST control)	1.18 fold enrichment (6-mer frequency, TF over GST control)	1.08 fold enrichment (6-mer frequency, TF over GST control)	1.02 fold enrichment (6-mer frequency, TF over GST control)
